Screening data deposited in PubChem BioAssay by several laboratories.
This is a sample that favours compounds with a hit; in the whole collection about 1.3% have one here.
Calpain2 inh – inhibitors of pig calpain II, primary screen, biochemical, fluorogenic peptide substrate, 1536-well; AID 1236, 2008; purified calpain II, 30 min; 220,000 tested, 0.37% active; inhibition, % at 16 µM;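 active = inhibition above about 50%, limit read from the data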
S1P3 antag – S1P3 receptor antagonists, primary screen, cell-based; 170,000 tested, 0.27% active; Sphingosine 1-phosphate receptor 3 (Homo sapiens), Q99500; CHO S1P3 NFAT-BLA reporter, FRET fluorescence, antagonist mode; inhibition, % at 4.98 µM;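 active = inhibition above the plate cutoff, the mean inhibition of test wells on that plate plus 3 SD, cut at about 28% in these data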;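 note: cells challenged with S1P at its EC80 of 0.8 µM; blue over green emission ratio from cleaved BLA substrate after 4 h stimulation; 0% = S1P-stimulated wells and 100% = unstimulated DMSO-only wells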
PERK inh – block of dimerizer-induced PERK translation repression, primary screen, PERK inhibitor project, CHO PERK-DD cells, SEAP luminescence, HTS | Eukaryotic translation initiation factor 2-alpha kinase 3 (Homo sapiens), Q9NZJ5 | CHO PERK-DD fusion, SEAP luminescence translation reporter | inhibition, % at 5.6 µM | 220,000 tested, 0.17% active | AID 1416, 2008;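 active = inhibition above the mean inhibition of all tested compounds plus 3 SD, set separately per screening campaign, cut at about 2.9% in these data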;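 note: PERK kinase domain activated by AP20187 dimerizer at 100 nM; 0% = DMSO with dimerizer and 100% = rapamycin at 8.4 µM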
Target sequence (Q9NZJ5 whole entry, looked up, the tested form may be a part): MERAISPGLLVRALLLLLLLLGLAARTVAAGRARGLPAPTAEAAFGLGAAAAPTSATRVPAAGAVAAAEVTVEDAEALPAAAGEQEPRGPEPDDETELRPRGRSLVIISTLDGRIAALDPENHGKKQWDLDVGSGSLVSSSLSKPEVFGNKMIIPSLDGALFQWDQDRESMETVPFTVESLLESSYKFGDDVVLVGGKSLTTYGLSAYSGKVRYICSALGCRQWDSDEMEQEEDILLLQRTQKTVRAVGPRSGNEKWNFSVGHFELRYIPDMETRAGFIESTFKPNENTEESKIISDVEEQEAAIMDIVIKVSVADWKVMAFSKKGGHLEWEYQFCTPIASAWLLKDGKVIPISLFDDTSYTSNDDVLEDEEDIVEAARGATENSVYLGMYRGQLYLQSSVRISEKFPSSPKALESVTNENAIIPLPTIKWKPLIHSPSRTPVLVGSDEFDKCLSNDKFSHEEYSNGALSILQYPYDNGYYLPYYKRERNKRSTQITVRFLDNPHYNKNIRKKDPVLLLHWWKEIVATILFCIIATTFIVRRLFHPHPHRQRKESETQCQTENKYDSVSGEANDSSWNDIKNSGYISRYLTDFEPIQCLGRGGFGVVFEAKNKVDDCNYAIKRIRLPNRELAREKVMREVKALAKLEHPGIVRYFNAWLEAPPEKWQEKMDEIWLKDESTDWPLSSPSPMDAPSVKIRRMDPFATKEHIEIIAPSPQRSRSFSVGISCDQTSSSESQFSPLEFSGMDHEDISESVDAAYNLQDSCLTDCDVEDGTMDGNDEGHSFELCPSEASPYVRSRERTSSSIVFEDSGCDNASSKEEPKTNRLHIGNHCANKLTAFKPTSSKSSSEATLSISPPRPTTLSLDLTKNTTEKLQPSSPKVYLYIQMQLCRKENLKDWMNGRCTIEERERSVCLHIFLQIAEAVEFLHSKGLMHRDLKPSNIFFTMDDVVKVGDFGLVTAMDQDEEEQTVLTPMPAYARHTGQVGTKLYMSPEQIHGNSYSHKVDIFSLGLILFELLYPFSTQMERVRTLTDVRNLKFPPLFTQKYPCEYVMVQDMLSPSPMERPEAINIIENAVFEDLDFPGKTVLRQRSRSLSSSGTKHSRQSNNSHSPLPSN
S1P4 antag – S1P4 receptor antagonists, primary screen, cell-based. S1P4-expressing cells, antagonist mode, reporter read-out. inhibition, % at 4.98 µM. 220,000 tested, 0.26% active. AID 1510, 2009; in the data active = inhibition above about 29%;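 note: 0% = wells stimulated with agonist and 100% = vehicle wells without agonist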
S1P4 ag – S1P4 receptor agonists, primary screen, cell-based; Sphingosine 1-phosphate receptor 4 (Homo sapiens), O95977; S1P4-expressing cell line, agonist reporter assay; activation, % at 4.98 µM; 220,000 tested, 0.35% active; AID 1509, 2009; in the data active = activation above about 11%;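 note: 0% = DMSO vehicle and 100% = reference agonist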
S1P4 antag cf – S1P4 receptor antagonists, human, confirmation, cell-based; AID 1524, 2009; S1P4-expressing cell line, antagonist mode, reporter read-out; 520 tested, 71% active; shares compounds with S1P4 antag; inhibition, % at 4.98 µM; in the data active = inhibition above about 30%
S1P1 antag – S1P1 receptor antagonists, human, counter-screen for S1P4 antagonist project, cell-based. 520 tested, 37% active. shares compounds with S1P4 antag. AID 1564, 2009. cell-based S1P1 antagonist counterscreen, inhibition. inhibition, % at 4.98 µM; in the data active = inhibition above about 40%;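 note: receptor stimulated with S1P near its EC80; 0% = agonist stimulated wells and 100% = vehicle only wells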
Numbers without * were called inactive.

Cc1nnsc1Sc1ccccc1 was read as Calpain2 inh -15, S1P3 antag -20, PERK inh 2, S1P4 antag 2 and S1P4 ag 0.
Screening O=C(/C=C/c1ccc([N+](=O)[O-])cc1)c1cccnc1 returned Calpain2 inh -6, S1P3 antag -4, PERK inh 0, S1P4 antag 34*, S1P4 ag 1, S1P4 antag cf 79* and S1P1 antag 52*.
Screening Cc1n[nH]c(C)c1N1C(=O)c2cccc3c(Br)ccc(c23)C1=O returned Calpain2 inh 15, PERK inh 2, S1P4 antag 70*, S1P4 ag 1, S1P4 antag cf 79* and S1P1 antag 93*.
Screening COc1cc(C(=O)NC(=S)Nc2nccs2)cc(OC)c1OC returned Calpain2 inh -4, S1P3 antag -7, PERK inh 1, S1P4 antag -6 and S1P4 ag 3.
Screening O=C(CCC(=O)Nc1ccc(Cl)cc1Cl)N/N=C/c1ccc([N+](=O)[O-])o1 returned Calpain2 inh -3, S1P3 antag -11, PERK inh 1, S1P4 antag 7 and S1P4 ag -2.
`CCOC(=O)c1cnc(SC2CC(=O)N(c3ccc(C)cc3)C2=O)nc1N` (stereo not drawn) gave Calpain2 inh -14, PERK inh -1, S1P4 antag 44*, S1P4 ag -2, S1P4 antag cf 14 and S1P1 antag 16.
`CC(C)N1CCC2(CC1)Oc1ccc(Br)cc1C1CC(c3cccnc3)=NN12` (stereo not drawn) gave Calpain2 inh 24, S1P3 antag 4, PERK inh 0, S1P4 antag 32*, S1P4 ag 0, S1P4 antag cf 19 and S1P1 antag 32.
O=C(c1cc(COc2ccc3ncccc3c2)on1)N1CCCCCC1 was read as Calpain2 inh 3, S1P3 antag 6, PERK inh 0, S1P4 antag -4 and S1P4 ag 1.
Screening Cc1cc(C)n2nc(C(=O)N/N=C/c3cccs3)nc2n1 returned Calpain2 inh 20, S1P3 antag -8, PERK inh -1, S1P4 antag -6 and S1P4 ag 3.
Screening Cc1ccccc1SCCNC(=O)c1ccccc1Br returned Calpain2 inh -7, S1P3 antag -7, PERK inh 0, S1P4 antag -3 and S1P4 ag 0.
Screening Cc1ccc(SCc2[nH]nc3c2C2(CCSCC2)C(C#N)=C(N)O3)cc1 returned Calpain2 inh -17, S1P3 antag -30, PERK inh 0, S1P4 antag -22 and S1P4 ag 2.
`O=C(Nc1ccc(N2CCN(C(=O)c3ccccc3)CC2)cc1)c1ccc([N+](=O)[O-])o1` gave Calpain2 inh -9, S1P3 antag 2, PERK inh 1, S1P4 antag 84*, S1P4 ag 0, S1P4 antag cf 116* and S1P1 antag 77*.
For Cn1c(N)c(C(=O)COC(=O)c2ccc(Cl)c(S(=O)(=O)N3CCCC3)c2)c(=O)n(C)c1=O the results were Calpain2 inh 22, S1P3 antag -10, PERK inh 1, S1P4 antag 10 and S1P4 ag 1.
Screening CCCN(CCC)C(=O)CC(c1ccccc1)c1ccc(C)cc1O (stereo not drawn) returned Calpain2 inh 48, PERK inh -1, S1P4 antag 2 and S1P4 ag -1.
`CCc1ccc(OCC(=O)NC(NC(=S)Nc2ccc(Cl)cc2)C(Cl)(Cl)Cl)cc1` (stereo not drawn) gave Calpain2 inh -6, S1P3 antag 5, PERK inh 0, S1P4 antag 42*, S1P4 ag 0, S1P4 antag cf 0 and S1P1 antag -4.
Screening Cc1ccc(S(=O)(=O)Oc2ccccc2/C=N/NC(N)=S)cc1 returned Calpain2 inh 9, PERK inh -1, S1P4 antag 8 and S1P4 ag -2.
Cc1nc(C(C)NC(=O)CCc2nnc(CCCc3ccccc3)o2)c(C)s1 (stereo not drawn) was read as Calpain2 inh 14, S1P3 antag -6, PERK inh 0, S1P4 antag -7 and S1P4 ag 0.
Screening CC(C)C(=O)N1CCN(c2ccc(NC(=O)c3ccc([N+](=O)[O-])o3)cc2)CC1 returned Calpain2 inh 13, S1P3 antag -3, PERK inh -2, S1P4 antag 70*, S1P4 ag -5, S1P4 antag cf 88* and S1P1 antag 66*.
Screening Cc1cccc(/C=N/NC(=O)c2cc3c(s2)-c2ccccc2CC3)c1 returned Calpain2 inh -140, PERK inh 0, S1P4 antag 1 and S1P4 ag -1.
For CCCCOc1ccccc1C(=O)NCCCC(=O)O the results were Calpain2 inh -20, PERK inh 1, S1P4 antag 35*, S1P4 ag -6, S1P4 antag cf -3 and S1P1 antag -2.
`CN1Cc2c(N3CCOCC3)nc3sc(C(=O)c4ccc(Br)cc4)c(N)c3c2CC1(C)C` gave Calpain2 inh -12, S1P3 antag 12, PERK inh -3, S1P4 antag 43*, S1P4 ag -2, S1P4 antag cf 57* and S1P1 antag 58*.
For CN(NC(=O)Nc1ccc(Cl)cc1)c1c(Cl)c(Cl)nn1C the results were Calpain2 inh 3, S1P3 antag -19, PERK inh 0, S1P4 antag 53*, S1P4 ag -3, S1P4 antag cf 47* and S1P1 antag 6.
For Cn1nc(-c2ccc(Cl)cc2)nc2c(=O)n(C)c(=O)nc1-2 the results were Calpain2 inh 55*, PERK inh 0, S1P4 antag 90*, S1P4 ag -9, S1P4 antag cf 110* and S1P1 antag 88*.
`O=C(NCc1ccco1)c1ccccc1-c1nc(-c2ccccc2)no1` gave Calpain2 inh -9, PERK inh -1, S1P4 antag 30*, S1P4 ag 1, S1P4 antag cf -2 and S1P1 antag -2.
`CCN(CC)CCNC(=O)c1ccc2c(c1NCCO)C(=O)c1ccccc1C2=O` gave Calpain2 inh -9, S1P3 antag 9, PERK inh -2, S1P4 antag 81*, S1P4 ag 0, S1P4 antag cf -11 and S1P1 antag -1.
For COc1cc(CNCCO)cc(Cl)c1OCc1ccc(Cl)cc1Cl the results were Calpain2 inh 31, S1P3 antag -15, PERK inh -2, S1P4 antag 31*, S1P4 ag 4, S1P4 antag cf 51* and S1P1 antag 64*.
